Source: PubChem (several laboratories)
ALR H2O2 inh – blocks human ALR sulfhydryl oxidase activity; 290,000 compounds, 3.8% hits; purified ALR, DTT oxidation, H2O2 HRP-luminol luminescence; P55789; inhibition, % (concentration not given with the values);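 active = mean replicate inhibition above about 79%, with every replicate also reaching it, limit read from the data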
AI-2 QS modul – Vibrio harveyi AI-2 quorum sensing modulation. Vibrio harveyi JMH597 AI-2 luminescence/OD600 ratio, 9 h; hits give low values; strain lacks LuxN and CqsS sensors; 0 = neutral-control median. activity change, % at 7.5 µM. 300,000 compounds, 0.4% hits. AID 2094; in the data active = activity change below about -75%, passing the limit was not always enough;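 also: luminescence divided by OD600 gain over 9 h not by final OD600 alone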
PREPL inhibitor – inhibitors of human prolyl oligopeptidase-like enzyme PREPL | recombinant PREPL, fluorescence polarization activity-based probe | AID 2751 | 320,000 compounds, 0.68% hits | Q4J6C6 | inhibition, % at 5.96 µM; in the data active = inhibition above about 43%
CHT allo act – allosterically activates the human high affinity choline transporter; 310,000 compounds, 0.49% hits; CHT-expressing cells, membrane potential dye, choline EC20; hits give high values; LV-AA mutant CHT in HEK293 cells; Q9GZV3; B-score at 10 µM;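 active = initial fluorescence not abnormally high and integrated response B-score, plate-corrected, over 3 SD above library mean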
Target sequence (Q9GZV3 whole entry, looked up): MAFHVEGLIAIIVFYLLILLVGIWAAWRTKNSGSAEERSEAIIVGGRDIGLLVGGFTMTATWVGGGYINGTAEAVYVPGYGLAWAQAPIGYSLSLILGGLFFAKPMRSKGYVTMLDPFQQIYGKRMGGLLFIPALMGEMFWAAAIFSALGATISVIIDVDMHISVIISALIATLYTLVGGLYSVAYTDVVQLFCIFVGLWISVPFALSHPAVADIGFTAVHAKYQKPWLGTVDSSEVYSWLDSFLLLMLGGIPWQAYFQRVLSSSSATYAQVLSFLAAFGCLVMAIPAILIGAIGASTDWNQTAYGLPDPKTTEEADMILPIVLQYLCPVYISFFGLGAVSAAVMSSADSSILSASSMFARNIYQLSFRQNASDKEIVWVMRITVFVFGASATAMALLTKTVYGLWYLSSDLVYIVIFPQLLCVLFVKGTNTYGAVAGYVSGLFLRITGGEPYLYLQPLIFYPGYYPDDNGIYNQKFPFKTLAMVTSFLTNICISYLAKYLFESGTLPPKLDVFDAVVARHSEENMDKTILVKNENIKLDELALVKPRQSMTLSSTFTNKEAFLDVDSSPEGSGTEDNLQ
CHT inh – inhibitors of human choline transporter CHT; CHT-expressing cells, membrane potential dye, choline response; hits give low values; Q9GZV3; B-score at 10 µM; 310,000 compounds, 0.86% hits;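 active = B-score over 3 SD under the library average, and starting fluorescence ratio not unusually high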;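 also: choline stimulus applied at its EC90 after an EC20 pre-addition; B-score computed on integrated fluorescence ratio after choline addition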
Hits are given with their value; - = inactive; ? = inconclusive; . = not tested or not shown. Shown are actives, neighbours in structure and some others; about 5% of the full set was active somewhere.

SMILES	ALR H2O2 inh	AI-2 QS modul	PREPL inhibitor	CHT allo act	CHT inh
N#CCCn1cc(C(=O)Nc2ccc(F)cc2)c(-c2ccc([N+](=O)[O-])cc2)n1	-	-	-	-	-
C/C(=N\NP(=S)(c1ccccc1)c1ccccc1)c1ccc(O)cc1O	-	-	-	-	-
CCCC/C(=N/O)c1c(C)[nH]c2ccccc12	99	-	-	-	-
N=c1c2c(n(Cc3ccc(Cl)cc3Cl)c3c1CCC3)CCCC2	-	-	-	6.4	-
O=C(c1ccccc1)c1cn(CC(=O)N2CCOCC2)c2ccccc12	-	.	-	-	-
Cc1ccc(N=Cc2c(O)n(C)c(=O)n(C)c2=O)cc1	-	-	-	-	-
O=C1NC(=O)N(c2ccccc2)C(=O)/C1=C/c1coc2ccc(O)cc2c1=O	-	-	-	-	-
Oc1cc(Cl)ccc1Oc1ccc(Cl)cc1Cl	-	-	-	-	-5
CCCC12CN3CCN(CC(C3)/C1=N\NC(=O)c1ccncc1)C2	-	-	-	-	-
COc1ccccc1-n1c(O)c(/C=N/NC(=S)Nc2ccccc2)c(=O)[nH]c1=S	92	-	-	-	-
O=P(O)(O)COc1ccccc1O	-	-	-	-	-
COP(=O)(NC(=O)C(Cl)(Cl)Cl)OC	-	-	-	-	-
O=c1[nH]c(=S)n(C2CC2)c(O)c1C=NCC1CCCO1 (stereo not drawn)	-	-	-	-	-
COc1cc(/C=C/[N+](=O)[O-])ccc1O	-	?	-	-	-
Clc1ccc(C(c2ccccc2)c2ncc[nH]2)cc1 (stereo not drawn)	-	-	-	-	-
CCN1/C(=C\C=C\C2=[N+](CC)c3ccccc3C2(C)C)C(C)(C)c2ccccc21	88	-	-	-	-
O=C(N/N=C/c1c(O)n(Cc2ccccc2)c(=O)[nH]c1=O)c1ccccc1O	-	-	-	-	-
O=C(O)c1cc[c]([Hg][Cl])cc1	?	.	-	-	-6.1
O=C(O)CCn1cc(C=C2C(=O)NC(=S)NC2=O)c(-c2ccccc2)n1	87	-	-	-	-
Oc1ccccc1/C=N/NP(=S)(c1ccccc1)c1ccccc1	-	-	-	-	-
O=c1[nH]c(=S)n(CCC2=CCCCC2)c(O)c1/C=N/Nc1ccccc1	97	-	-	-	-
Cc1ccc(Cn2cc(C=O)c(-c3ccc(C)cc3)n2)cc1	90	-	-	-	-
CN1CCN(C(=O)COc2ccc3ccccc3c2Br)CC1	-	-	-	-	-
CC(=O)N1N=C(c2cccnc2)OC1c1ccccc1Cl (stereo not drawn)	-	-	-	-	-
CC/C(=N\Nc1ccccc1)c1c(O)n(-c2ccccc2)c(=O)[nH]c1=O	99	-	-	-	-
SMILES	ALR H2O2 inh	AI-2 QS modul	PREPL inhibitor	CHT allo act	CHT inh
O=P(N[C@@H](c1ccccc1)[C@@H]1C[C@H]1CO)(c1ccccc1)c1ccccc1	.	-	-	-	-
Nc1ccc(N2CCN(Cc3ccccc3Cl)CC2)c(Cl)c1	89	-	-	-	-
Cc1cccc(CN2CCCC(C(=O)c3ccc4c(c3)OCO4)C2)n1 (stereo not drawn)	-	-	-	-	-
N[C@@H](CCl)C(=O)O	-	-	-	-	-
Cc1cc(C)cc(N2C(=O)NC(=O)/C(=C\c3cccn3-c3ccc(Cl)cc3)C2=O)c1	98	-	-	-	-
Cc1ccc(CN2CCCN(Cc3ccc(C)cc3)S2(=O)=O)cc1	-	-	-	-	-
CCCCC/C(=N/O)c1c(C)[nH]c2ccccc12	99	-	-	-	-
O=C(O)c1ccc(-n2c(O)c(/C=C3\C=Nc4ccccc43)c(=O)[nH]c2=O)cc1	98	-	-	-	-
O=C1NC(=O)N(c2cccc(Cl)c2)C(=O)/C1=C\c1ccc(Sc2nc3ccccc3[nH]2)o1	-	-	-	-	-
O=c1[nH]c(=O)n(-c2cccc(F)c2)c(O)c1/C=C1\C=Nc2ccccc21	-	-	-	-	-
Oc1ccc(/C=N/NP(=S)(c2ccccc2)c2ccccc2)c(O)c1O	99	-	-	-	-
